Counter-ions that a name gives are not always drawn.
Tests used:
Conditions in all cases: 20 µM
[1] = system: Salmonella enterica typhimurium; experiment: growth AUC normalised to DMSO control (fraction of control); higher = less growth inhibition, active = hit call of the paper
Outline: (§1)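 For the AUC endpoint, growth curves were integrated by the trapezoidal rule up to the exponential-to-stationary transition and normalised to DMSO controls on the same plate. The curves came from OD578 readings taken hourly for 24 h, in three biological replicates. Pathogens had been passaged anaerobically twice and inoculated at an OD578 of 0.01 into pre-reduced mGAM plates carrying 20 μM compound and 1% DMSO, sealed with breathable membranes. Medium for Haemophilus parainfluenzae also contained hemin and NAD.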

Shigella flexneri = experiment: as above
Outline: as §1

Vibrio cholerae = experiment: as above
Outline: as §1

[2] = system: Yersinia pseudotuberculosis; experiment: as above
Outline: as §1

P. vulgatus RND KO = experiment: growth AUC normalised to DMSO control (median) (fraction of control); higher = less growth inhibition, active = hit call of the paper
Outline: (§2)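 Each strain went through two overnight passages under anaerobic conditions before growth in mGAM in 96-well plates, starting at OD578 0.01, with each compound from the approved-drug library at 20 μM and 1% DMSO. Inside an anaerobic incubator, OD578 was recorded every hour for 24 h. Growth curves were cut off at entry into stationary phase, and the area under the curve was calculated by the trapezoidal rule and normalised to vehicle wells on the same plate. Reported values are medians of three biological replicates.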

P. vulgatus WT = experiment: as above
Outline: as §2

[3] = system: S. enterica typhimurium WT; experiment: as above
Outline: as §2

[4] = system: S. enterica typhimurium tolC KO; experiment: as above
Outline: as §2

Measured: growth AUC normalised to DMSO control
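Throughout, for growth AUC normalised to DMSO control (median): active when median AUC fell below 0.1.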

COC(=O)Nc1nc2cc(C(=O)c3cccs3)ccc2[nH]1 [Nocodazole]
inactive: [1] 1.01 | Shigella flexneri 1.02 | Vibrio cholerae 0.979 | [2] 1 | P. vulgatus RND KO 1.01 | P. vulgatus WT 1.02 | [3] 1.01 | [4] 0.975

OCCOCCN1CCN(C2=Nc3ccccc3Sc3ccccc32)CC1 [Quetiapine hemifumarate]
inactive: [1] 0.999 | Shigella flexneri 0.978 | Vibrio cholerae 0.991 | [2] 0.981 | P. vulgatus RND KO 0.946 | P. vulgatus WT 0.91 | [3] 1.01 | [4] 0.977

O=c1[nH]cc(F)c(=O)[nH]1 [5-fluorouracil]
active: [1] 0.842 | Shigella flexneri 0.745 | P. vulgatus RND KO 0.0695 | P. vulgatus WT 0.0782
inactive: Vibrio cholerae 0.942 | [2] 0.927 | [3] 0.809 | [4] 0.806

Cc1cccc(Nc2ccccc2C(=O)O)c1C [Mefenamic acid]
inactive: [1] 1 | Shigella flexneri 1.01 | Vibrio cholerae 0.926 | [2] 1 | P. vulgatus RND KO 0.958 | P. vulgatus WT 0.979 | [3] 0.985 | [4] 1.01

Nc1ccc(S(=O)(=O)Nc2ncccn2)cc1 [Sulfadiazine]
inactive: [1] 0.989 | Shigella flexneri 0.974 | Vibrio cholerae 1 | [2] 0.987 | P. vulgatus RND KO 0.996 | P. vulgatus WT 0.995 | [3] 0.986 | [4] 1

CC(=O)OCC1=C(C(=O)O)N2C(=O)[C@@H](NC(=O)Cc3cccs3)[C@H]2SC1 [Cephalothin sodium salt]
active: [1] 0.00459 | Shigella flexneri 0.025 | Vibrio cholerae 0.0489 | [2] 0.0158 | P. vulgatus RND KO 0.00752 | P. vulgatus WT 0.0068 | [3] 0.00336 | [4] 0.00338

CC(=O)[C@H]1CC[C@H]2[C@@H]3C[C@H](C)C4=CC(=O)CC[C@]4(C)[C@H]3[C@@H](O)C[C@]12C [Medrysone]
inactive: [1] 0.994 | Shigella flexneri 0.962 | Vibrio cholerae 0.974 | [2] 0.991 | P. vulgatus RND KO 0.997 | P. vulgatus WT 1.02 | [3] 1.01 | [4] 0.976

Nc1nc(=O)c2c([nH]1)NC[C@@H](CNc1ccc(C(=O)N[C@@H](CCC(=O)O)C(=O)O)cc1)N2C=O [Folinic acid calcium salt]
inactive: [1] 1 | Shigella flexneri 0.999 | Vibrio cholerae 1.01 | [2] 1 | P. vulgatus RND KO 1.01 | P. vulgatus WT 1.04 | [3] 1 | [4] 1

COC(=O)C1=C(C)NC(C)=C(C(=O)OCC(C)C)C1c1ccccc1[N+](=O)[O-] (stereo not given) [Nisoldipine]
inactive: [1] 1.01 | Shigella flexneri 1 | Vibrio cholerae 1.01 | [2] 0.991 | P. vulgatus RND KO 0.945 | P. vulgatus WT 0.981 | [3] 1.01 | [4] 0.95

Cn1c(=O)c2c(ncn2CC2OCCO2)n(C)c1=O [Doxofylline]
inactive: [1] 1 | Shigella flexneri 1.07 | Vibrio cholerae 1.01 | [2] 0.99 | P. vulgatus RND KO 1.02 | P. vulgatus WT 1.06 | [3] 0.999 | [4] 1

CNCC(O)c1ccc(O)c(O)c1 (stereo not given) [Racepinephrine hydrochloride]
inactive: [1] 1.03 | Shigella flexneri 1.02 | Vibrio cholerae 1.09 | [2] 1.04 | P. vulgatus RND KO 1.01 | P. vulgatus WT 1 | [3] 1.01 | [4] 1

C[N+]1(C)CCC(=C(c2ccccc2)c2ccccc2)CC1 [Diphemanil methylsulfate]
inactive: [1] 0.987 | Shigella flexneri 1.01 | Vibrio cholerae 1.02 | [2] 1.02 | P. vulgatus RND KO 1.03 | P. vulgatus WT 1.02 | [3] 0.991 | [4] 1

CC1CCc2cc(F)cc3c(=O)c(C(=O)O)cn1c23 (stereo not given) [Flumequine]
inactive: P. vulgatus RND KO 0.801 | P. vulgatus WT 0.647
active: [1] 0.00993 | Shigella flexneri 0.0348 | Vibrio cholerae 0.0549 | [2] 0.0304 | [3] 0.0214 | [4] 0.00721

COc1ccc2c(c1)C(=O)N(CCc1ccc(S(=O)(=O)NC(=O)NC3CCCCC3)cc1)C(=O)C2(C)C [Gliquidone]
inactive: [1] 1 | Shigella flexneri 1.02 | Vibrio cholerae 0.995 | [2] 1 | P. vulgatus RND KO 0.994 | P. vulgatus WT 1.01 | [3] 1.01 | [4] 1

CN[C@@H]1[C@H](O[C@H]2[C@H](O[C@H]3[C@H](O)[C@@H](O)[C@H](NC(=N)N)[C@@H](O)[C@@H]3NC(=N)N)O[C@@H](C)[C@]2(O)CO)O[C@@H](CO)[C@H](O)[C@H]1O [Dihydrostreptomycin sulfate]
inactive: [1] 0.994 | Shigella flexneri 1.01 | Vibrio cholerae 1.02 | [2] 0.973 | P. vulgatus RND KO 0.999 | P. vulgatus WT 1.02 | [3] 0.992 | [4] 0.989

OC(Cn1cncn1)(Cn1cncn1)c1ccc(F)cc1F [Fluconazole]
inactive: [1] 1.01 | Shigella flexneri 1.03 | Vibrio cholerae 1.04 | [2] 1.01 | P. vulgatus RND KO 1.01 | P. vulgatus WT 1.06 | [3] 1.01 | [4] 1

Cc1cc(NC(=O)C2=C(O)c3ccccc3S(=O)(=O)N2C)no1 [Isoxicam]
inactive: [1] 0.982 | Shigella flexneri 0.974 | Vibrio cholerae 0.901 | [2] 0.984 | P. vulgatus RND KO 0.979 | P. vulgatus WT 0.975 | [3] 0.991 | [4] 0.993

N=C(N)NC(=O)Cc1c(Cl)cccc1Cl [Guanfacine hydrochloride]
inactive: [1] 0.983 | Shigella flexneri 0.971 | Vibrio cholerae 1.02 | [2] 0.988 | P. vulgatus RND KO 1.02 | P. vulgatus WT 1.04 | [3] 0.989 | [4] 0.966

CC[C@@H]1C(=O)OC[C@@H]1Cc1cncn1C [Pilocarpine nitrate]
inactive: [1] 0.995 | Shigella flexneri 1 | Vibrio cholerae 0.998 | [2] 1.04 | P. vulgatus RND KO 0.982 | P. vulgatus WT 0.998 | [3] 1 | [4] 1

CCCCCN(C)CCC(O)(P(=O)(O)O)P(=O)(O)O [Ibandronate sodium]
inactive: [1] 0.982 | Shigella flexneri 0.98 | Vibrio cholerae 0.992 | [2] 1.01 | P. vulgatus RND KO 0.998 | P. vulgatus WT 1.01 | [3] 0.99 | [4] 1

Cc1c(O)c(=O)n(-c2ccccc2)n1C [Antipyrine, 4-hydroxy]
inactive: [1] 1.01 | Shigella flexneri 1.07 | Vibrio cholerae 1.01 | [2] 1.03 | P. vulgatus RND KO 1.01 | P. vulgatus WT 1.06 | [3] 1.01 | [4] 1

C[C@]12CCC(=O)C=C1C=C[C@@H]1[C@@H]2CC[C@@]2(C)[C@H]1CC[C@@]21CCC(=O)O1 [Canrenone]
inactive: [1] 1.01 | Shigella flexneri 1.06 | Vibrio cholerae 1.03 | [2] 1.01 | P. vulgatus RND KO 1.07 | P. vulgatus WT 1.1 | [3] 1.01 | [4] 0.939

CN(C(=O)C(Cl)Cl)c1ccc(OC(=O)c2ccco2)cc1 [Diloxanide furoate]
inactive: [1] 0.998 | Shigella flexneri 0.959 | Vibrio cholerae 0.97 | [2] 0.978 | P. vulgatus RND KO 0.988 | P. vulgatus WT 0.996 | [3] 0.995 | [4] 0.966

N=C(N)NS(=O)(=O)c1ccc(N)cc1 [Sulfaguanidine]
inactive: [1] 1.01 | Shigella flexneri 0.98 | Vibrio cholerae 1.04 | [2] 1.04 | P. vulgatus RND KO 1.06 | P. vulgatus WT 1.05 | [3] 0.999 | [4] 1

CN1CCC(OC(c2ccccc2)c2ccccc2)CC1 [Diphenylpyraline hydrochloride]
inactive: [1] 0.988 | Shigella flexneri 0.996 | Vibrio cholerae 0.962 | [2] 0.987 | P. vulgatus RND KO 0.994 | P. vulgatus WT 1 | [3] 0.987 | [4] 0.983

CNC(=C[N+](=O)[O-])NCCSCc1csc(CN(C)C)n1 [Nizatidine]
inactive: [1] 0.998 | Shigella flexneri 0.989 | Vibrio cholerae 0.997 | [2] 1 | P. vulgatus RND KO 1.03 | P. vulgatus WT 1.04 | [3] 1.02 | [4] 0.989

CC(C)NCC(O)c1cc(O)cc(O)c1 (stereo not given) [Metaproterenol sulfate]
inactive: [1] 0.995 | Shigella flexneri 0.967 | Vibrio cholerae 0.998 | [2] 0.988 | P. vulgatus RND KO 0.986 | P. vulgatus WT 1 | [3] 1.01 | [4] 0.997

N=C(N)NCCN1CCCCCCC1 [Guanethidine sulfate]
inactive: [1] 1.01 | Shigella flexneri 0.988 | Vibrio cholerae 1.04 | [2] 1.03 | P. vulgatus RND KO 1.02 | P. vulgatus WT 1.01 | [3] 1.01 | [4] 1.01

O=C(NC(Cc1cc(=O)[nH]c2ccccc12)C(=O)O)c1ccc(Cl)cc1 (stereo not given) [Rebamipide]
inactive: [1] 1 | Shigella flexneri 1.03 | Vibrio cholerae 1.03 | [2] 0.997 | P. vulgatus RND KO 1.06 | P. vulgatus WT 1.09 | [3] 0.99 | [4] 0.998

CC(C)(C)NCC(O)c1ccc(O)c(CO)c1 (stereo not given) [Salbutamol]
inactive: [1] 0.985 | Shigella flexneri 0.97 | Vibrio cholerae 0.984 | [2] 0.985 | P. vulgatus RND KO 0.985 | P. vulgatus WT 0.956 | [3] 0.992 | [4] 0.997

CC1CC(OC(=O)c2ccccc2O)CC(C)(C)C1 (stereo not given) [Homosalate]
inactive: [1] 1 | Shigella flexneri 0.996 | Vibrio cholerae 1.02 | [2] 1.01 | P. vulgatus RND KO 0.995 | P. vulgatus WT 1.03 | [3] 1.01 | [4] 0.998

NC(=O)N1c2ccccc2C=Cc2ccccc21 [Carbamazepine]
inactive: [1] 0.997 | Shigella flexneri 0.996 | Vibrio cholerae 0.999 | [2] 1 | P. vulgatus RND KO 1 | P. vulgatus WT 1.04 | [3] 0.998 | [4] 0.999

CCCCC(=O)O[C@H]1CC[C@H]2[C@@H]3CCc4cc(O)ccc4[C@H]3CC[C@]12C [Estradiol Valerate]
inactive: [1] 1.05 | Shigella flexneri 1.05 | Vibrio cholerae 1.08 | [2] 1.01 | P. vulgatus RND KO 1 | P. vulgatus WT 1.07 | [3] 0.998 | [4] 1

CC(C(=O)O)c1ccc(-c2ccccc2)c(F)c1 (stereo not given) [Flurbiprofen]
inactive: [1] 0.986 | Shigella flexneri 0.98 | Vibrio cholerae 0.96 | [2] 0.985 | P. vulgatus RND KO 0.994 | P. vulgatus WT 0.991 | [3] 0.995 | [4] 0.977

CCOC(=O)NNc1nncc2ccccc12 [Todralazine hydrochloride]
inactive: [1] 1.01 | Shigella flexneri 1.01 | Vibrio cholerae 0.99 | [2] 1.01 | P. vulgatus RND KO 1.01 | P. vulgatus WT 0.999 | [3] 1.01 | [4] 1.02
